Measured values reported in PubChem BioAssay.
Calls of active or inactive are those of the source.

Tests used:
[1] = tested on: Plasmodium falciparum Sir2 (PF13_0152, Sir2A); assay: pfSir2 binders on small-molecule microarrays, primary screen, biochemical, small-molecule microarray, 635 nm fluorescence (AID 1098); conditions: small-molecule microarray binding, fluorescence 635 nm; higher = more signal;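 further: score merges spot fluorescence intensity with its signal-to-noise ratio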
[2] = small-molecule microarray binders of probe aDKK1, primary screen, biochemical, biotinylated probe, 635/667 nm fluorescence (AID 1099); conditions: higher = more signal;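 further: score merges 667nm spot fluorescence with signal to noise across triplicate slides; reference of the scale not given here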
[3] = small-molecule microarray binders of probe aCHRDL2, primary screen, biochemical, biotinylated probe, 635/667 nm fluorescence (AID 1100); conditions: higher = more signal
[4] = splicing luciferase reporter signal modulators, primary screen, spliceosome inhibition project, cell-based, HEK293, splice +/- reporter (AID 1101); conditions: luminescence, 24 h, higher = more signal, called active from +8 up or from −8 down;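 further: HEK293 cells carrying a splicing-competent luciferase reporter gene; test concentration not given here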
[5] = target: Fibroblast growth factor 10 (Homo sapiens) (UniProt O15520); assay: FGF10 binders on small-molecule microarrays, primary screen, biochemical, small-molecule microarray, 635 nm fluorescence (AID 1102); conditions: FGF10 binding, fluorescence 635 nm, higher = more signal
Chain of Fibroblast growth factor 10 (Homo sapiens) (O15520 whole entry, looked up): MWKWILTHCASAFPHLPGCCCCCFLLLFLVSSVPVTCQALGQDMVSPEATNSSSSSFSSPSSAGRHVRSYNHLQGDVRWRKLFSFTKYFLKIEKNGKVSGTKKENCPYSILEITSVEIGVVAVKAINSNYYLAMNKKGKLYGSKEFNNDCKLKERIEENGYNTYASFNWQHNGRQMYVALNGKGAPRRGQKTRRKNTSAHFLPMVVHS

[6] = tested on: glycogen synthase kinase-3 (GSK3A per assay name; protocol says GSK3B); assay: GSK3 binders on small-molecule microarrays, primary screen, biochemical, small-molecule microarray, 635 nm fluorescence, GSK3A (AID 1103); conditions: small-molecule microarray binding, fluorescence 635 nm; higher = more signal; further: the record names both GSK3A and GSK3B
[7] = target: Epidermal growth factor receptor (Homo sapiens) (UniProt P00533); assay: EGFR binders on small-molecule microarrays, primary screen, biochemical, small-molecule microarray, 635 nm fluorescence (AID 1104); conditions: EGFR binding, higher = more signal;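 further: score merges 667 nm emission intensity with spot signal to noise over triplicate slides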
Chain of Epidermal growth factor receptor (Homo sapiens) (P00533 whole entry, looked up): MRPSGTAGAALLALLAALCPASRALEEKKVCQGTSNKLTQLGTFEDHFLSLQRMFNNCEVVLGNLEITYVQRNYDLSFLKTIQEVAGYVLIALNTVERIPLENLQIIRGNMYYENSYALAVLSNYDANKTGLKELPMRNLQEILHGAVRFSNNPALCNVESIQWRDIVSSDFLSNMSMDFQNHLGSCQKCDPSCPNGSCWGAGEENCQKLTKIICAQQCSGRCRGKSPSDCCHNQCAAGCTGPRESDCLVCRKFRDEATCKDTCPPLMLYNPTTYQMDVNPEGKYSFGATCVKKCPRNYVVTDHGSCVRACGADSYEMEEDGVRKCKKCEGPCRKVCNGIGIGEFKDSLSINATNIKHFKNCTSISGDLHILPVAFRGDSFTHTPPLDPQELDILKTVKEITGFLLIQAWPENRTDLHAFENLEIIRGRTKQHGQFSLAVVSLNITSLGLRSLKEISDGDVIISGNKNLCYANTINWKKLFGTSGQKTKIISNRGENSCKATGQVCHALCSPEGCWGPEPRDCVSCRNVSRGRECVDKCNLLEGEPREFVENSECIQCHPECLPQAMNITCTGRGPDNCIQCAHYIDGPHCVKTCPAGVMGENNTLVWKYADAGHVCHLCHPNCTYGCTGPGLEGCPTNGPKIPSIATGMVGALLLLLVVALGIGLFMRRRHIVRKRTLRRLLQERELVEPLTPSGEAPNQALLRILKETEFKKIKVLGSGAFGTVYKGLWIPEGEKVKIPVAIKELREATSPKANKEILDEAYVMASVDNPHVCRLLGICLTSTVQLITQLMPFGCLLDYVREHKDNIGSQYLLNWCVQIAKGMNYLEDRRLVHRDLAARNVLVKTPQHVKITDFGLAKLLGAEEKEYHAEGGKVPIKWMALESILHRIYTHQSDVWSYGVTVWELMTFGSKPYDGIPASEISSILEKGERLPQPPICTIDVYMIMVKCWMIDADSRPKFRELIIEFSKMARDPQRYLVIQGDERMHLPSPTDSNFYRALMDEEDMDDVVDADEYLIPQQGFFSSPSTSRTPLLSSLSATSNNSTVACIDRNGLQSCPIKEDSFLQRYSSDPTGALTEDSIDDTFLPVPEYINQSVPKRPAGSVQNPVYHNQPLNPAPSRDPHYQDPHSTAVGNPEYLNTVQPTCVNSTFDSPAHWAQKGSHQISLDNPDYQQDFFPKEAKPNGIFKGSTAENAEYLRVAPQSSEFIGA

[8] = target: Follistatin-related protein 3 (Homo sapiens) (UniProt O95633); assay: FSTL3 binders on small-molecule microarrays, primary screen, biochemical, small-molecule microarray, 635 nm fluorescence (AID 1105); conditions: FSTL3 binding, higher = more signal;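 further: score merges emission near 667 nm and signal to noise per printed spot across three slides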
Chain of Follistatin-related protein 3 (Homo sapiens) (O95633 whole entry, looked up): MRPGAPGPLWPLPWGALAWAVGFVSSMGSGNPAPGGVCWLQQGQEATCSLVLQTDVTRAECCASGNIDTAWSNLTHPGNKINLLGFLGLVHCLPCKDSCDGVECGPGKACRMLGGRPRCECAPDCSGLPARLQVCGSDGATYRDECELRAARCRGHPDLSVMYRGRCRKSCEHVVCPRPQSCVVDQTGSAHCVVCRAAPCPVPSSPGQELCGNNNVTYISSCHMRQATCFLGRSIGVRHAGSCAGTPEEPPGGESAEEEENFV

[9] = target: Dickkopf-related protein 1 (Homo sapiens) (UniProt O94907); assay: DKK1 binders on small-molecule microarrays, primary screen, biochemical, small-molecule microarray, 635 nm fluorescence scan (AID 1106); conditions: DKK1 binding, higher = more signal;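 further: score merges emission near 667 nm with signal to noise over three replicate slides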
Chain of Dickkopf-related protein 1 (Homo sapiens) (O94907 whole entry, looked up): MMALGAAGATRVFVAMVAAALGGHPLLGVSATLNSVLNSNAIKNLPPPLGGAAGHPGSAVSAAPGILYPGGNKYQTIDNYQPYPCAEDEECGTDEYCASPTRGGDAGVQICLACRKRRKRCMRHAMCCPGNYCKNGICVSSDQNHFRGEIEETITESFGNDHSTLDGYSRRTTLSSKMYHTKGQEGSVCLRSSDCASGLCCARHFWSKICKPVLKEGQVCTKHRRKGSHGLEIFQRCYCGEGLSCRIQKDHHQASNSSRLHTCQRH

[10] = tested on: Inhibin beta A chain (activin A); assay: INHBA (activin A) binders on microarrays, primary screen, biochemical, small-molecule microarray, 635 nm fluorescence scan (AID 1107); conditions: small-molecule microarray binding, higher = more signal;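 further: mouse activin A protein probed at 4.33 µg/mL on printed slides; score merges bound-protein fluorescence near 667 nm with spot signal-to-noise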

| SMILES | composite z-score [1] | composite z-score [2] | composite z-score [3] | z-score [4] | composite z-score [5] | composite z-score [6] | composite z-score [7] | composite z-score [8] | composite z-score [9] | composite z-score [10] |
| --- | --- | --- | --- | --- | --- | --- | --- | --- | --- | --- |
| COCCOC(=O)N1C(=O)[C@@]2(c3cc(C#CCNC(N)=O)ccc31)[C@H](c1ccc(OCCO)cc1)N1[C@H](c3ccccc3)[C@H](c3ccccc3)OC(=O)[C@H]1[C@@H]2C(=O)N1CCN(c2ncccn2)CC1 | 0.832 | 0.46 | 0.978 | -0.37 (inactive) | 1.25 | 0.824 | 0.612 | 1.3 | 0.564 | 1.46 |
| C#CCNS(=O)(=O)N(C)C | 0.365 | -0.0521 | -0.55 | 0.0242 (inactive) | 0.296 | 0.642 | 0.469 | 0.31 | 0.216 | -0.128 |
| CC1(C)[C@@H]2CC(C(O)C3C=CC4C(=O)N(c5ccccc5)C(=O)C4N3Nc3ccccc3F)=C[C@@H]1C2 (stereo not given in full) | 1.4 | 0.26 | 0.471 | -1.75 (inactive) | 1.34 | 1.31 | 0.4 | 1.31 | 0.122 | 0.603 |
| CCCC=C(CCC)[C@@H](NS(=O)(=O)c1cccc2cccnc12)c1ccc(C(=O)OC)cc1 | 0.817 | 2.53 | 1.46 | -0.355 (inactive) | 1.58 | 0.0656 | 1.8 | 1.24 | 0.726 | 0.948 |
| O=C1OCCC=C[C@H]2OC34C=CCN(Cn5nnc6ccccc65)C(=O)[C@H]3N(CCCCCO)C(=O)[C@@H]4C12 (stereo not given in full) | 1.18 | -0.181 | 0.311 | 0.227 (inactive) | -0.691 | -0.368 | -0.97 | -1.09 | -0.925 | 0.0469 |
| COCCCNC(=O)[C@@]1(Cc2ccccc2N=[N+]=[N-])N=C(c2ccc(OCCCO)cc2)O[C@H]1c1ccccc1CN=[N+]=[N-] | 0.953 | 1.19 | 1.18 | -0.456 (inactive) | 1.43 | 1.21 | 0.0402 | 0.511 | -0.338 | 1.21 |
| C#CCOC(=O)N[C@H](C=CCCCC)c1ccccc1 | -0.257 | 0.326 | 0.942 | -0.341 (inactive) | 0.605 | 0.35 | 0.241 | -0.484 | -0.352 | 0.983 |
| CCCCC(O)C1C=CC2C(=O)N(Cc3ccccc3)C(=O)C2N1n1cnnc1 (stereo not given) | 0.769 | -0.0884 | 0.213 | -0.75 (inactive) | 0.303 | 0.144 | 0.188 | 0.412 | 0.178 | 1.05 |
| COCCOC(=O)N1C(=O)[C@@]2(c3cc(C#CCNC(N)=O)ccc31)[C@H](C(N)=O)[C@H]1C(=O)O[C@H](c3ccccc3)[C@H](c3ccccc3)N1[C@@H]2c1ccc(OCCO)cc1 | 1.05 | 0.0301 | 0.721 | 0.731 (inactive) | 0.535 | 0.737 | 0.793 | 1.45 | 0.825 | 1.35 |
| C/C=C/[C@@H](CCn1cc([C@H](O)c2ccccc2)nn1)[Si](C)(C)c1ccc(OC)cc1 | 1.53 | -0.414 | 0.476 | -0.406 (inactive) | -0.71 | -0.507 | -0.849 | -0.748 | -0.0219 | 0.0838 |
| CN(C)CCCNC(=O)[C@@]1(Cc2ccccc2I)c2ccccc2C(=O)N(Cc2ccccc2Cl)[C@H]1c1ccc(CO)cc1 | 1.56 | 0.94 | 1.33 | -3.68 (inactive) | 0.247 | 0.122 | -1.4 | -0.509 | -0.83 | 1.03 |
| CN(C)CCCC[C@@H]1NC(=O)[C@H]2C[C@@H](C(=O)NCCCCCCNC(=O)CS)[C@@H](c3ccc(O)cc3)N2C1=O | 1.74 | -0.172 | 0.314 | -0.296 (inactive) | -0.31 | -0.323 | 0.0264 | 1.27 | -0.17 | 0.947 |
| [N-]=[N+]=NCc1ccccc1C[C@]1(C(=O)NCCN2CCOCC2)N=C(c2ccc(OCCCO)cc2)O[C@H]1c1ccccc1 | 1.69 | 0.103 | 0.826 | -0.326 (inactive) | 1.04 | 1.28 | -0.329 | 0.0637 | -0.781 | 0.527 |
| CCOC(=O)C1=CC[C@@H](c2cccc(Br)c2)N(S(=O)(=O)c2ccc(C)cc2)[C@H]1c1ccc([N+](=O)[O-])cc1 | 1.47 | 0.448 | -0.0145 | -0.183 (inactive) | 1.2 | 0.356 | 0.877 | 1.32 | 0.82 | 0.784 |
| COCCOC(=O)N1C(=O)[C@@]2(c3cc(C#Cc4ccc(OC)cc4)ccc31)[C@H](C(N)=O)[C@H]1C(=O)O[C@H](c3ccccc3)[C@H](c3ccccc3)N1[C@@H]2c1ccc(OCCO)cc1 | 1.43 | -0.178 | -0.13 | -0.853 (inactive) | 1.42 | 1.33 | 0.769 | 1.34 | 0.631 | 0.343 |
| CCCNC(=O)[C@@]1(Sc2ccc(C)cc2)CC(=O)N(Cc2ccccc2)[C@@H]1c1ccc(CO)cc1I | 0.523 | 0.806 | 0.484 | -0.494 (inactive) | 0.559 | 0.108 | 0.183 | 0.942 | 0.353 | 1.47 |
| COc1ccc([Si](C)(C)[C@@H]2[C@@H](CCO)O[C@]3(C(=O)N(Cc4ccc(N5C(=O)c6ccccc6Oc6ccccc65)cc4)c4ccccc43)[C@H]2C)cc1 | -0.364 | -0.0754 | 0.543 | -0.853 (inactive) | -0.791 | -1.07 | -1.57 | -0.644 | -0.815 | -0.557 |
| COCCOC(=O)N1C(=O)[C@@]2(c3cc(C#CC4(O)CCCCCC4)ccc31)[C@H](C(=O)NC[C@H](O)c1ccccc1)[C@H]1C(=O)O[C@H](c3ccccc3)[C@H](c3ccccc3)N1[C@@H]2c1ccc(OCCO)cc1 | 0.971 | -0.0726 | -0.0689 | -1.15 (inactive) | 0.68 | 0.673 | 0.429 | 0.834 | 0.348 | 0.193 |
| COc1ccccc1CN1C(=O)c2ccccc2[C@](Cc2ccccc2I)(C(=O)NCCN2CCOCC2)[C@@H]1c1ccc(CO)cc1 | 1.62 | -0.0631 | 0.227 | 0.233 (inactive) | 1.02 | 1.31 | 1.05 | 1.46 | 0.635 | 0.437 |
| C=CC[C@]1(C(=O)N2CCOCC2)N=C(c2ccc(OCCCO)cc2)O[C@H]1c1ccccc1CN=[N+]=[N-] | 1.55 | 0.0557 | 0.948 | -0.244 (inactive) | 1.24 | 0.0251 | -0.124 | 0.879 | -0.121 | 0.58 |
| CCOc1cc(C(O)C2C=CC3C(=O)NC(=O)C3N2Nc2ccccn2)ccc1O (stereo not given) | 0.38 | -0.0596 | -0.0156 | 1.12 (inactive) | 0.592 | 0.156 | 0.28 | 0.189 | 0.107 | 0.925 |
| NCCCCCCNC(=O)[C@H]1C[C@H]2C(=O)N3CCC[C@H]3C(=O)N2[C@H]1c1ccc(O)cc1 | 1.22 | 0.0237 | 0.134 | 0.089 (inactive) | 0.264 | 0.572 | 0.386 | 0.747 | 0.735 | 0.977 |
| CC(C)c1ccc(NN2C(C(O)c3cccs3)C=CC3C(=O)N(c4ccccc4)C(=O)C32)cc1 (stereo not given) | 1.02 | 0.0558 | 0.928 | 0.356 (inactive) | 0.461 | 1.31 | 0.156 | 1.21 | -0.054 | 0.975 |
| COC(=O)[C@@]1(Cc2ccc(F)cc2)[C@H]2c3cc(C(=O)N(C)C)n(Cc4ccc(C)c(F)c4F)c3C[C@H]2CN1C(=O)c1ccccc1 | 0.0477 | 0.871 | 1.03 | -0.509 (inactive) | 0.158 | -0.224 | 0.558 | -0.0326 | -0.693 | 1.39 |
| CC(C)NC(=O)[C@@H]1c2ccccc2C(=O)N(Cc2cc(C(F)(F)F)cc(C(F)(F)F)c2)[C@H]1c1ccc(CO)cc1 | 0.46 | 0.178 | 0.226 | 0.0833 (inactive) | 0.312 | 0.811 | -0.0125 | 0.504 | 0.307 | 0.325 |
| C[N+](C)(C)CCCCCCNC(=O)[C@@H]1C[C@@H]2C(=O)NCC(=O)N2[C@@H]1c1cccc(OCCO)c1 | 1.23 | -0.253 | -0.127 | -2.5 (inactive) | 0.781 | 0.496 | 0.144 | 1.44 | 1.24 | 0.728 |
| COCCCNC(=O)[C@@]1(Cc2ccccc2)COC(c2ccc(OCCCO)cc2)=N1 | 1.7 | 0.583 | 1.11 | -0.37 (inactive) | 0.505 | 0.384 | -0.715 | -0.776 | -0.688 | 0.065 |
| C=CCOC(=O)[C@@H]1[C@H]2C(=O)O[C@H](c3ccccc3)[C@H](c3ccccc3)N2[C@H](c2ccc(OCCOC(=O)[C@@H]3C[C@@H]4C(=O)N[C@@H](CCCCNC(C)=O)C(=O)N4[C@@H]3c3ccc(O)cc3)cc2)[C@@]12C(=O)Nc1ccc(I)cc12 | 1.58 | -0.219 | -0.249 | 0.0887 (inactive) | 1.43 | 1.27 | 1.12 | 1.35 | 0.616 | 0.499 |
